Screens: PubChem BioAssay, National Center for Advancing Translational Sciences (NCATS)
Shown are actives, neighbours in structure and some others; about 10% of the full set was active somewhere.
RORgamma inh: inhibitors of mouse ROR gamma transcriptional activity; AID 2551; 310,000 tested, 5.4% active; P51450; Drosophila S2 Gal4-RORgamma UAS-luciferase reporter, 20 h; Potency, µM (titrated, usually from 53.6 µM), inactives show at the top dose activity change, negative = inhibition, hits mostly inhibitors; also: % is scaled to controls: 0 for no effect and ±100 for the full control effect; nearly all actives have a fitted effect of over 60% in size
Target sequence (P51450 whole entry, looked up, the tested form may be a part): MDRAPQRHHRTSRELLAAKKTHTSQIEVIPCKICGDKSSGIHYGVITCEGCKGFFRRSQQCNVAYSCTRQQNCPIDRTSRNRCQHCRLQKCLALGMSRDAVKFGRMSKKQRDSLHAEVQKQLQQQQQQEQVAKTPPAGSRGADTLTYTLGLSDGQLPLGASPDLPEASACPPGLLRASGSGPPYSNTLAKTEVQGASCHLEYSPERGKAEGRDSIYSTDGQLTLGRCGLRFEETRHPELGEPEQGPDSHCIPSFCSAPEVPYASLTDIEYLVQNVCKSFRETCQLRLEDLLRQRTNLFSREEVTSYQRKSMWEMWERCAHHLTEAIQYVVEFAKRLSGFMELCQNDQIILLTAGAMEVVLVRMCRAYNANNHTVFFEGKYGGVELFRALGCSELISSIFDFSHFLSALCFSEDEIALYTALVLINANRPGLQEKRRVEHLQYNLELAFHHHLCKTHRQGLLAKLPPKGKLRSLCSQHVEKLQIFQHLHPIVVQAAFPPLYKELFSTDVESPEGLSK
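Stable Schneider cell line, Gal4 DNA-binding domain fused to ROR gamma, UAS-luciferase. Cmpd 1 hr RT → CuSO4 700 uM final → 20 hr RT → luciferase reagent 10 min → luminescence.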
SW480 rerep: induces DNA re-replication in SW480 colon adenocarcinoma cells; SW480 DNA re-replication, Hoechst DNA content imaging, 48 h; Potency, µM (highest dose often 46.1 µM), for the others: top-dose re-replication activation, actives largely listed as activators; 340,000 tested, 1.8% active; AID 624297; also: % of control where 0% means no effect; nearly all actives have a fitted effect of over 55% in size
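Per well, 250 cells were exposed to pinned compound for 48 hr. Nuclear DNA was visualised with Hoechst (40 min, 37 C) and total object intensity recorded by fluorescence scanning.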
KB-3-1 tox: kills parental KB-3-1 adenocarcinoma cells; KB-3-1 viability, CellTiter-Glo ATP luminescence, 72 h; Potency, µM (top dose mostly 46.1 µM), usual class: cytotoxic; 400,000 tested, 1.4% active; AID 1347075; also: % is scaled to controls: 0 for no effect and ±100 for the full control effect; nearly all actives have a fitted effect of over 60% in size
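Cytotoxicity measured as CellTiter-Glo luminescence after 72 h at 37 C. Compound titrations were pinned onto drug-naive KB-3-1 parental adenocarcinoma cells grown in DMEM with 10% FBS, and normalized data fitted to concentration-response curves.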
KB-V1 cytotox: kills drug-selected multidrug resistant KB-V1 cells; Potency, µM (titrated, usually from 46.1 µM), most hits filed as cytotoxic; KB-V1 MDR cells viability, CellTiter-Glo, 72 h; 400,000 tested, 3.4% active; AID 1347076; also: % is scaled to controls: 0 for no effect and ±100 for the full control effect; nearly all actives have a fitted effect of over 60% in size
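Compound-treated KB-V1 multidrug-resistant cells, 72 h, 37 degrees C; viability by CellTiter-Glo. Fitted qHTS curves give the values.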
MCF10A rerep: inducers of DNA re-replication in MCF 10A breast cells | Potency, µM (highest dose often 46.1 µM), for inactives: at the top dose activity, positive = re-replication, most hits filed as activators | MCF 10A DNA re-replication, Hoechst nuclear intensity, 48 h | 350,000 tested, 2.9% active; also: % of control where 0% means no effect; nearly all actives have a fitted effect of over 50% in size
Gal4-VP16 FLuc: counter-screen for ROR gamma inhibitors: Gal4-VP16 reporter. AID 2546. Drosophila S2 Gal4-VP16 UAS-luciferase, luminescence, 20 h. Potency, µM (doses to about 53.6 µM), for the others: top-dose activity, negative = inhibition, actives largely listed as inhibitors. 310,000 tested, 3.5% active;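 also: Gal4-VP16 expression switched on by copper sulfate through the metallothionein promoter; % is scaled to controls: 0 for no effect and ±100 for the full control effect; nearly all actives have a fitted effect of over 50% in size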
* marks the source's active call; other numbers are inactive results; i = inactive; ? = inconclusive; / = no result shown; [ ] = another dose, or the depositor's remark. Calls follow the shape of the dose curve; as a rule, active = well fitted curve in the direction sought with a large enough effect; inconclusive = small, poorly fitted or top-dose-only effect, or another doubt; inactive = no such curve, though single readings can be large; an effect the other way counts as inactive or inconclusive. Potency is read from the fitted curve at half-maximal effect.

SMILES	RORgamma inh	SW480 rerep	KB-3-1 tox	KB-V1 cytotox	MCF10A rerep	Gal4-VP16 FLuc
COc1ccccc1CNC(=O)C(CC(C)C)N1Cc2ccccc2C1=O (centres undefined)	/	/	i	i	/	/
CCn1c(=S)[nH]c2nc3c(cc2c1=O)CCCC3	1.6µM*	5%	i	i	-180%[0.0737 µM]	?
CCCCNC(=O)C(NC(=O)c1cccc2ccccc12)C(=O)c1ccccc1 (centres undefined)	/	/	i	i	/	/
COc1cc(C(=O)OCC(C)=O)cc(NC(=O)c2ccco2)c1OC	-18%	-8%	i	i	?	-6%
CCC(=O)Nc1ccc(OCC2CCCO2)cc1 (centres undefined)	17%	2%	i	i	3%	-11%
COc1cc2c(cc1OC)C(=O)C(Br)CC2 (centres undefined)	/	/	?	i	/	/
COc1cccc(CN2CCN(Cc3cccc4c3OCO4)CC2CCO)c1 (centres undefined)	7.1µM*	-141%	i	i	1%	7.9µM*
Cc1ccc2nc(-c3ccccc3)c(CN3CCSCC3)n2c1	16µM*	0%	i	?	4%	-5%
C=CCc1ccc(OCCOc2ccc(/C=N/n3cnnc3)cc2OCC)c(OC)c1	16µM*	-4%	i	i	5%	?
CC1CC(C)(C)NC(=S)N1CCCC(=O)Nc1ccccc1F (centres undefined)	18µM*	-2%	i	i	-5%	-12%
COC(=O)Cc1cc(=O)[nH]c(Nc2nc3ccccc3o2)n1	-27%	-3%	i	i	0%	?
CCOC(=O)/C=c1\s/c(=C\c2ccc3cc(OC)ccc3c2)c(=O)n1CC(=O)NCC1CCCO1 (centres undefined)	0%	25%	21µM*	18µM*	12µM*	-15%
COC(=O)c1ccccc1NC(=O)Nc1cccc(C)n1	-1%	25%	?	i	-10%	-1%
Cc1nc(C(=O)Nc2ccc(Cl)cc2)nn1-c1ccc([N+](=O)[O-])cc1	19%	-5%	i	i	-182%[0.0737 µM]	-19%
O=C(NCCCN1CCOCC1)c1cn(-c2ccccc2)nc1-c1ccc(Br)cc1	/	3%	i	i	8%	/
COc1ccccc1Nc1c2c(nc3ccc(NC(=O)c4cccc(F)c4)cc13)CCCC2	/	/	21µM*	i	/	/
Cc1ccc(S(=O)(=O)c2nc(S(C)(=O)=O)sc2NCc2ccccc2)cc1	/	/	i	i	/	/
COc1cccc2[nH]c3ccccc3c(=O)c12	0%[1.91 µM]	?	i	i	?	?
Cc1ccc2cccc(CC(=O)NN)c2c1	/	/	i	i	/	/
O=C1NC(c2ccc(Cl)cc2)=COc2ccccc21	-15%	0%	i	i	-4%	-2%
Fc1cccc(Cn2cc(C(=S)N3CCCCC3)c3ccccc32)c1	7.1µM*	11%	i	?	9%	7.9µM*
CCOC(=O)c1c(C)oc2nc(C)nc(N3CCN(c4ccc(C)cc4C)CC3)c12	/	/	i	i	/	/
CC(C)(C)C(=O)NC(=S)Nc1ccccc1F	13µM*	3%[9.22 µM]	i	i	10%	?
Nc1c(C(=O)Nc2nc3ccccc3s2)sc2nc(-c3cccs3)ccc12	18%	?	8.2µM*	i	4.1µM*	-19%
Cc1c(C(=O)NC(C)c2ccccc2)sc2ncnc(N(C)C3CCCCC3)c12 (centres undefined)	/	/	i	i	/	/
SMILES	RORgamma inh	SW480 rerep	KB-3-1 tox	KB-V1 cytotox	MCF10A rerep	Gal4-VP16 FLuc
CCOc1ccc(N(CC)S(=O)(=O)N2CCCC(C(=O)Nc3ccc(NC(C)=O)cc3)C2)cc1 (centres undefined)	/	/	i	i	/	/
O=C(COc1ccc2ccccc2c1)NNC(=O)c1cnccn1	?	-4%	i	i	?	-15%
c1ccc(CNc2ncnc3c2cnn3-c2ccccc2)cc1	-5%	13µM*	5.2µM*	2.6µM*	9.2µM*	-4%
CCCCC(CC)CN=C(N)NC(N)=NCCCCCCN=C(N)NC(N)=NCC(CC)CCCC (centres undefined)	?	?	?	?	12µM*	0%
CCCCCCOc1ccc(OC(=O)c2ccncc2)cc1	?	?	i	i	23µM*	22%
COc1cccc(/C=N/NC(=O)CNC(=O)C(c2ccccc2)c2ccccc2)c1O	1.8µM*	25%	?	i	?	?
COc1ccc(S(=O)(=O)NC(C)C(=O)Nc2ccccc2C(F)(F)F)cc1 (centres undefined)	-11%	-1%	i	16µM*	1%	8%
COc1ccccc1NC(=O)Cn1nc(-c2ccc3c(c2)OCCO3)ccc1=O	10%	4%	i	i	0.92µM*	1%
C1CCCNCC1	6%	/	/	/	/	6%
O=C(Nc1nc(-c2ccccc2)cs1)c1ccc(N2CCOCC2)c([N+](=O)[O-])c1	?	3%	?	1.8µM*	?	?
CN(C)/C=N/c1nc2nccc(-c3ccc(F)cc3)n2n1	-8%	-5%	i	i	-36%	4%
CCCn1c(=S)[nH]c2cc(C(=O)N3CCN(c4ccccc4)CC3)ccc2c1=O	/	/	i	i	/	/
COCCNc1cc(-c2ccccc2C)ncn1	1%	/	/	/	/	4%
COc1cc2c(cc1OC)CN(C(=O)c1cc3ccccc3oc1=O)CC2	3%	?	?	4.6µM*	?	-7%
O=C(NC(=S)Nc1cccnc1)c1cccc(Cl)c1	/	/	i	i	/	/
CO[C@@H]1COC(=O)[C@@H](C)COC(=O)[C@@H](C)NC(=O)C/C=C\[C@@H]1C	-20%[10 µM]	/	/	/	/	4%[10 µM]
COc1ccc2c(c1OC)C(=O)N1c3cccc(Cl)c3C(=O)OC21 (centres undefined)	3%	0.65µM*	i	i	1.3µM*	-1%
CCOC(=O)COc1ccc(S(=O)(=O)NCc2ccncc2)cc1	?	4%	?	i	2%	11µM*
